BoNT-F LC inh: BoNT F light chain protease inhibition; Multiplex microsphere protease cleavage assay, flow cytometry; inhibition, % at 10 µM; actives 0.22% (n = 360,000); AID 588497; in the data active = inhibition above about 35%, passing the limit was not always enough; inconclusive = no clear call, values can overlap the other calls; also: plate controls were buffer without enzyme for full effect and enzyme alone for no effect
Anthrax LF prot: anthrax lethal factor protease inhibition | P15917 | multiplex microsphere protease cleavage assay, LF | inhibition, % at 10 µM | actives 0.12% (n = 360,000) | AID 588501; also: plate controls were buffer without enzyme for full effect and enzyme alone for no effect
Autofluor counter: flagged as autofluorescent in microsphere protease counterscreen | actives 3.1% (n = 360,000) | compound autofluorescence counterscreen, microsphere flow cytometry; hits give high values | fluorescence intensity (concentration not given with the values); in the data active = fluorescence intensity above about 16000; inconclusive = no clear call, values can overlap the other calls
BoNT-A LC inh2: blocks Botulinum neurotoxin A light chain protease; AID 588499; actives 0.17% (n = 360,000); inhibition, % at 10 µM; multiplex microsphere protease substrate cleavage, flow cytometry; also: plate controls were buffer without enzyme for full effect and enzyme alone for no effect
MazF activator: MazEF (E. coli) toxin RNase activation; actives 0.32% (n = 350,000); P0AE70; FAM/BHQ RNA-DNA oligo cleavage fluorescence, 5 h; activation, % at 20 µM; AID 504720; in the data active = activation above about 50%
Target sequence (P0AE70 whole entry, looked up): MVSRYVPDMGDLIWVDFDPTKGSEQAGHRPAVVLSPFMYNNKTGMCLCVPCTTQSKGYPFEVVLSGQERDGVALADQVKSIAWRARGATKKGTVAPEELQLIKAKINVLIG
Starred values were filed as active, the others as inactive; ? = inconclusive; . = not tested or not shown. Most compounds without a hit are left out; they make up all but 3.6% or so of the library. Rule as the data show it, unless noted: active = inhibition above about 30%; inconclusive = no clear call, values can overlap the other calls; inactive = below that.

SMILES	BoNT-F LC inh	Anthrax LF prot	Autofluor counter	BoNT-A LC inh2	MazF activator
COC(=O)/C(C#N)=C/c1ccc(-c2ccc(S(N)(=O)=O)cc2)o1	-6	4	4467	1	6
CC(=O)c1ccc(S(=O)(=O)N2CCN(c3ccnc4cc(Cl)ccc34)CC2)cc1	2	-5	3678	0	-14
Cc1cc(C)c(S(=O)(=O)N2CCN=C2c2ccccc2)cc1C	-4	-2	22172*	-1	-1
Cc1cccc([C@@H]2[C@@H]3C(=O)N(Cc4ccccc4)C(=O)[C@@H]3[C@]3(Cc4ccc(Cl)cc4)C(=O)N(c4ccc(Br)cc4)C(=O)N23)c1	-16	-3	3658	-1	-17
CC(=O)Nc1cccc(N2C(=O)CCC2=O)c1	-6	-2	2462	0	3
Cn1nnnc1SCc1ccccc1F	-1	-1	22071*	0	3
CCOc1ccccc1-n1c(COc2ccc(C)cc2)nnc1SCC(N)=O	0	-2	22748*	1	-2
COc1ccc(N2C(=O)CCC(C(=O)c3ccccc3)=C2C)cc1	8	-2	19774*	?	-5
Cc1cccn2c(=O)c3cc(C(=O)NCC4CCCO4)c(=N)n(C4CCCC4)c3nc12 (stereo not given)	2	3	6363	0	11
O=C(NC1CCN(Cc2ccccc2)CC1)c1ccc2c(c1)[nH]c(=O)n2Cc1ccc(F)cc1	-7	-9	4882	0	9
CCc1nnc(NC(=O)c2ccc3c(c2)C(=O)N(CC)C3=O)s1	-1	-3	23383*	-1	7
Cc1n(CC(O)COCc2ccccc2)c2ccccc2[n+]1C (stereo not given)	-1	-2	23714*	-2	-1
O=C(Nc1ccn(Cc2ccccc2F)n1)c1ccc(COc2ccccc2Cl)cc1	-2	-3	19484*	1	-7
COc1ccc(S(=O)(=O)N2CCOC23CCN(S(=O)(=O)c2ccccc2)CC3)cc1	-2	1	5041	0	1
Cn1nnnc1SCC(=O)NCc1cccc(C(=O)O)c1	1	0	20029*	?	5
Cn1cc(CNC(=O)C2CCC(=O)N(Cc3ccc(Cl)cc3)C2)cn1 (stereo not given)	1	0	5660	0	5
COc1ccccc1N1CCN(Cc2ccc(Br)s2)CC1	1	-3	20319*	0	-10
CC1=CC(=O)C=CC1=Nc1ccc(N(C)C)cc1	-22	-23	5150	-1	.
Cc1cccnc1NC(=O)C12CCC(C)(C(=O)O1)C2(C)C (stereo not given)	1	0	22033*	1	-1
CC(=O)Cc1nsc(NC(=O)c2cc(-c3ccccc3Cl)oc2C)n1	1	-7	4667	0	4
CCCCc1cc(=O)oc2cc(OC(C)C(=O)NCC3CCC(C(=O)O)CC3)c(Cl)cc12 (stereo not given)	-8	-5	5434	0	-13
CC1(C(=O)NCc2cccc3ccccc23)CCN1C(=O)C1(c2ccccc2)CCCC1 (stereo not given)	0	2	3843	0	.
NC(=O)c1cc(N2C(=O)C3CC=CCC3C2=O)ccc1N1CCCCC1 (stereo not given)	-1	3	23233*	1	-7
O=C(O)CCCN1C(=O)/C(=C\c2ccc(-c3nc4ccccc4s3)o2)SC1=S	6	28	4325	41*	-30
COc1ccc(C2CC(C(F)(F)F)n3nc(C(=O)NCCN4CCOCC4)cc3N2)cc1 (stereo not given)	-4	-2	17087*	-1	10
SMILES	BoNT-F LC inh	Anthrax LF prot	Autofluor counter	BoNT-A LC inh2	MazF activator
COc1ccc(S(=O)(=O)N2CCCOC2CNC(=O)C(=O)NCc2ccccc2F)cc1C (stereo not given)	0	1	6161	4	6
Cc1ccc(NC(=O)CSc2nc3c(c(=O)[nH]2)CCCC3)cc1C	-2	0	6586	-1	9
Cc1ccccc1C(=O)Nc1c(-c2cccs2)c(=O)c2ccccc2n1C	6	-8	6025	0	4
CC(C)N1CC2=C(OC(N)=C(C#N)C2c2cccnc2)/C(=C/c2cccnc2)C1 (stereo not given)	5	-1	4547	-1	64*
CC(C)(C)Cc1nc(-c2ccc(Cl)cc2)no1	-9	1	21458*	-5	-11
CCNc1ccc(Br)cc(C(=O)/C=C/c2ccccc2Cl)c1=O	19	45*	16998*	52*	-14
O=C1/C(=C\c2ccccn2)SC(=S)N1c1ccc(S(=O)(=O)Nc2nccs2)cc1	?	30*	3634	-3	-2

Screening results: PubChem, several laboratories
